Molecules are shown by their SMILES. The campaign covered roughly 320,000 compounds. About 8,000 (2.5%) were called active. The list comes from a sample in which actives are over-represented; it also holds similar structures and randomly drawn compounds. Unmarked numbers belong to inactive results. Rule as the data show it: active = activation above about 47%; inactive = the rest.

Sequence of Aryl hydrocarbon receptor (Homo sapiens) (P35869 whole entry, looked up): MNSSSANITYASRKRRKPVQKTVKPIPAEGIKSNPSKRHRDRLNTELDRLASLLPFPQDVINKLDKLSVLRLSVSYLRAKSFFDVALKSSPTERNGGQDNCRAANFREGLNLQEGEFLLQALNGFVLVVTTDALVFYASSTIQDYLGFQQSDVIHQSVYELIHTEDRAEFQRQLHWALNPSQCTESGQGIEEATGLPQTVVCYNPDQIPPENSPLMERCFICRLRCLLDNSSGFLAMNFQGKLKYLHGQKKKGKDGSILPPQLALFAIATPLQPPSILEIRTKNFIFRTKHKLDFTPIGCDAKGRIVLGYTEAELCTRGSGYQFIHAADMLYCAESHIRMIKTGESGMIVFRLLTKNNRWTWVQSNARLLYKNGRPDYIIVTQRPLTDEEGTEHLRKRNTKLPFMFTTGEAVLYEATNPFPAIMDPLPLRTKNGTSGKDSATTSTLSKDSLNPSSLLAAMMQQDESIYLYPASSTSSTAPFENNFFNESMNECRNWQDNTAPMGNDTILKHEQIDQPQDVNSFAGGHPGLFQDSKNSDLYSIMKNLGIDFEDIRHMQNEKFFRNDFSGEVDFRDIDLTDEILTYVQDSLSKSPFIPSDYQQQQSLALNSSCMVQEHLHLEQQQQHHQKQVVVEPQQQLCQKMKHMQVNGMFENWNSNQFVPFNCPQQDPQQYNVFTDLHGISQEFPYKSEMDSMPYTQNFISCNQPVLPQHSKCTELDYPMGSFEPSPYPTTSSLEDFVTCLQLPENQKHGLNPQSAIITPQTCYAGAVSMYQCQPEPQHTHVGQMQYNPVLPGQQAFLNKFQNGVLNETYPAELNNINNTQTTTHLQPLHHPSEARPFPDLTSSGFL

This assay has as its target Aryl hydrocarbon receptor (Homo sapiens) (UniProt P35869). Kind of assay: AHR activators, primary screen, cell-based, luminescence, luciferase reporter, human (AID 2796).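 Also: 0% = vehicle wells and 100% = reference agonist.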 The following applies: AHR-responsive luciferase reporter cells, at 5 µM, active compounds read high. (A reporter such as luciferase makes a cellular process visible.)
`C/C=C/C(=O)OCC(=O)Nc1ccc(F)cc1Cl`: the activation is 0.16%.
The figure for `CCn1c(SCC(=O)NC2CC2)nnc1-c1ccccc1OC` is 14.6%.
The same measure for `COc1ccc(OC)c(CNC(=O)CCc2nc(-c3cccs3)no2)c1`: 61.3% (active).
For the compound `O=C(Nc1nnc(-c2ccccc2)o1)c1cc(-c2cccs2)nc2ccccc12`, the activation was 5.25%.
The same measure for `O=C(c1ccc(-c2ccccc2)cc1)C1CCCN(C(=O)c2cncs2)C1` (stereo not drawn): 37.6%.
On to `CC1=NN(/C(=N\c2nnc(C)s2)Nc2ccccc2)[C@H](c2ccc(C)cc2)S1`, for which the activation is 3.18%.
The same measure for `O=C(CN1CCN(S(=O)(=O)c2ccc(Cl)s2)CC1)NCc1ccc(Cl)cc1`: -0.6%; for `CCN(C(=O)Cc1nc(N)n[nH]1)C1(C(=O)Nc2ccccc2)CCCCC1`: 1.44%.
On to `Cc1cc(=O)oc2ccc(OCC(=O)O)cc12`, for which the activation was -5.16%.
The figure for `O=C(Nc1ccc(-c2csc(Nc3cccc(C(F)(F)F)c3)n2)cc1)c1cccc(C(F)(F)F)c1` is 114% (active); for `COc1ccc(C(=O)N(C)CC(O)c2ccccc2)cc1OC1CCN(C(C)=O)CC1` (stereo not drawn) it is 2.56%.
The figure for `O=C(Cc1ccc(F)cc1)N/N=C/c1ccc2c(c1)OCO2` is 42%.
The figure for `c1ccc(-c2cn3c(n2)CCc2ccc4cccnc4c2-3)cc1` is 64% (active); for `CC1Cc2ccccc2N1C(=O)CSc1nnc(-c2ccc(S(=O)(=O)N3CCCC3)cc2)n1C` (stereo not drawn) it is 1.18%.
As for `C/C(=N\Nc1nc(N2CCOCC2)nc(N2CCOCC2)n1)c1ccc([N+](=O)[O-])cc1`, the activation was 0.4%.
On to `COc1ccc2sc(-c3ccc(N(C)C)cc3)c(-c3ccc4cc[nH]c4c3)c2c1`, for which the activation is 22.1%.
The same measure for `CCN(CC)S(=O)(=O)c1cccc(-c2n[nH]c(=S)n2/N=C/c2ccc(C(=O)OC)cc2)c1`: 5.2%.
The figure for `COc1cccc(-n2c(=S)[nH]c3c(oc4ccccc43)c2=O)c1` is 64.8% (active).
The same measure for `CC(C)[C@H](NC(=O)N1CCn2c1nc1ccccc12)C(=O)NCc1ccc2c(c1)OCO2`: 6.92%.
Take `CCOc1ccc(C(O)Cc2nc3ccccc3n2C)cc1` (stereo not drawn): the activation was 118% (active).
Turning to `COc1cccc(-c2ccc3c(c2)S(=O)(=O)c2cccc(C(=O)O)c2C3=O)c1OC`, the activation is -3.31%.
The same measure for `Cc1cc(C)n(CC(O)CN(c2ccccc2)S(=O)(=O)c2ccc3ccccc3c2)n1` (stereo not drawn): 2.73%; for `Cn1ncc2c(N3CCCCC3)nc(NCCCO)nc21`: 5.05%.
The figure for `C=CCCC(=O)Nc1nc(C)c(-c2csc(Nc3ccc(Cl)cc3)n2)s1` is 56.6% (active); for `Cc1occc(=O)c1OCc1c(Cl)cccc1Cl` it is 2.86%.
As for `COC(=O)c1ccccc1NC(=O)CSc1ccccn1`, the activation was 0.37%.
The same measure for `COCCNC(=S)N/N=C/c1c(C)[nH]c2ccccc12`: 47.6% (active); for `CCOc1ccccc1NC(=O)Nc1cc(OC)ccc1OC`: 71% (active); for `Cc1cccc(N=Nc2c(C)[nH]n(-c3ccccc3)c2=O)c1`: 40%.
The same measure for `Cc1ccc(NC(=O)CSc2nnc(CNC(=O)c3ccccc3F)o2)cc1Cl`: 26.2%.
The figure for `COc1cc(Cl)ccc1OCc1cc(C(=O)N2CC[C@@H]3CCCC[C@H]3C2)no1` is 6.28%; for `S=c1[nH]nc(-c2ccncc2)n1/N=C/c1ccccc1Cl` it is 4.63%; for `Cc1cccc(CS(=O)(=O)c2ncc(Cl)c(C(=O)Nc3ccc(F)cc3)n2)c1` it is 27.3%.
Consider `C=CCN(CC=C)S(=O)(=O)c1ccc(C(=O)Nc2nc3c(s2)CCc2ccccc2-3)cc1`, for which the activation was 50.7% (active).
Take `Nc1ccc(S(=O)(=O)Nc2nccc(/C=C/c3ccc(Br)s3)n2)cc1`: the activation was -1.58%.
The figure for `CC(NC(=O)COC(=O)Cn1cc(C(F)(F)F)ccc1=O)c1ccccc1` (stereo not drawn) is -0.22%; for `Cc1ccc2nc(Nc3ccccc3)cc(C)c2c1` it is 26.6%; for `COc1cccc(/C=C/c2ccc3ccccc3n2)c1OC(C)=O` it is 8.53%.
Consider `COC(=O)CSc1ccc2nnc(CCNS(=O)(=O)c3ccc(C)cc3)n2n1`, for which the activation was 0.87%.
Regarding `Cc1cc(C)n(CC(O)COc2ccc(C(C)(C)C)cc2)n1` (stereo not drawn), the activation was 1.06%.
With `O=C(NCCc1ccccn1)c1nc(Cn2cc([N+](=O)[O-])cn2)no1`, the activation is 0.9%.
The figure for `COC(=O)c1ccc(C(NC(=O)OCc2ccccc2)/C(C)=C/[C@@H](C)C(=O)NCc2ccc(OC)c(OC)c2)cc1` (stereo partly drawn) is 6.4%; for `CC(C)CNC(=S)NNC(=O)c1nn(C)cc1Cl` it is -3.07%; for `CCCc1cc(=S)n2c([nH]c3ccccc32)c1C#N` it is 63.8% (active).
Turning to `O=C(Cn1cnc2c(OCc3ccccc3)ncnc21)NCCCn1ccnc1`, the activation was -1.22%.
The same measure for `O=C(NCCCn1ccnc1)Nc1ccc(Cl)cc1Cl`: 69.2% (active).
The same measure for `O=C(Nc1ccc(Cl)cc1)N1CCc2[nH]c3ccccc3c2C1`: 25.4%.
The same measure for `Cn1nccc1NC(=O)Nc1ccc(OC(F)(F)F)cc1`: 3.12%.
Regarding `C=CCSc1nsc(NC(=O)Nc2cccc(C(C)=O)c2)n1`, the activation is 41.3%.
The figure for `Cn1c(C(=O)NCCc2ccsc2)cc2c(=O)n(C)c3ccccc3c21` is 86.4% (active); for `CCN(CC)CCNC(=O)CCCCCn1c(=O)[nH]c2cc(C(=O)OC)ccc2c1=O` it is 1.58%; for `COc1ccc(C)cc1Nc1nc(C)nc2c1oc1ccccc12` it is 13.4%.
The figure for `COc1ccccc1N(C)S(=O)(=O)c1ccc(Cl)c(C(=O)Nc2ccncc2)c1` is 17.1%; for `COc1ccc2cc(C(=O)O)n(CC(=O)c3ccccc3)c2c1` it is 18.9%; for `O=C(COC(=O)c1cccnc1Cl)NC(=O)NC1CCCCC1` it is -1.66%.
As for `COc1ccc(-c2ccc3nnc(SCC(=O)Nc4ccc(NC(C)=O)cc4)n3n2)cc1`, the activation was 3.13%.
The figure for `Oc1ccccc1-c1cc(-c2ccc(Cl)cc2)n[nH]1` is 52.2% (active); for `COc1ccccc1CCNC(=O)CN1C(=O)NC2(CCCC2)C1=O` it is -2.06%.

These data come from PubChem BioAssay AID2796 (The Scripps Research Institute Molecular Screening Center, 2010).
